Measured values published in PubChem BioAssay (Tox21).
Results filed as inconclusive are left out. Calls of active or inactive are those of the source. Unless noted, calls follow the shape of the dose curve; as a rule, active = well fitted curve in the direction sought with a large enough effect in the repeat runs; inconclusive = weak or mixed curves; inactive = no such curve, though single readings can be large; an effect the other way counts as inactive or inconclusive.

Tests used:
[1] = qHTS assay to identify small molecule antagonists of the estrogen receptor beta (ER-beta) signaling pathway - cell viability counter screen (AID 1259382);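 also: HEK293T cells carrying ER-beta-UAS-bla reporter stimulated with estradiol; series mostly up to about 92 µM; nearly all actives have a fitted effect of over 55% in size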
Outline: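 ER-beta-UAS-bla HEK293T cells (2,000/well, 2% charcoal-stripped FBS) were pre-incubated 6 hr at 37C, then given compound plus 1nM final 17-beta-estradiol for 16 hr. Viability was read in the same wells by CellTiter-Glo luminescence after 30 min at room temperature.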

[2] = molecular target: Estrogen receptor (Homo sapiens) (UniProt P03372); experiment: qHTS assay to identify small molecule agonists of the estrogen receptor alpha (ER-alpha) signaling pathway in the presence of an antagonist (AID 1259383; calls by dose curve; also: top concentration of the series differs between compounds; nearly all actives have a fitted effect of over 15% in size)
Outline: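 VM7Luc4E2 cells (endogenous full-length ER-alpha, 4×ERE-luciferase) were precultured 5 days in phenol red-free medium with 10% charcoal-stripped FBS, given 10.0nM ICI-182,780 (final), then treated with compounds at 15 concentrations for 22hr at 37C; luminescence read with ONE-Glo.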

[3] = qHTS assay to identify small molecule agonists or antagonists of the thyroid stimulating hormone receptor (TSHR) signaling pathway - wild type cell line counter screen (AID 1259384; calls by dose curve)
Outline: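 Wild-type Hek293 cells, 800/well, 18 h at 37C, then compound with Ro20-1724 for 30 min RT. cAMP by HTRF (cAMP-d2/anti-cAMP cryptate), 1 h RT, fluorescence read. 15 concentrations, triplicates.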

[4] = molecular target: Thyrotropin receptor (Homo sapiens) (UniProt P16473); experiment: qHTS assay to identify small molecule antagonists of the thyroid stimulating hormone receptor (TSHR) signaling pathway (AID 1259385; calls by dose curve; also: nearly all actives have a fitted effect of over 20% in size)
Outline: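 TSHR-HEK293 cells (800/well) plated 18 h, then compounds with Ro20-1724 and TSH at 1.5 ng/mL final, 30 min at room temperature. cAMP quantified by HTRF (cAMP-d2/anti-cAMP-cryptate, 1 h); 15 concentrations in triplicate.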

[5] = qHTS assay to identify small molecule agonists of the estrogen receptor alpha (ER-alpha) signaling pathway in the presence of an antagonist - cell viability counter screen (AID 1259386);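 also: series mostly up to about 92 µM; cells exposed to compounds for 22 h at 37 °C before the viability read; nearly all actives have a fitted effect of over 30% in size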
Outline: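 VM7Luc4E2 cells (endogenous full-length ER-alpha, 4×ERE-luciferase) were held 5 days in phenol red-free medium with 10% charcoal-stripped FBS, plated, then given 10.0nM ICI-182,780 and compounds at 15 concentrations for 22hr at 37C; viability read by CellTiter-Fluor fluorescence.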

[6] = molecular target: Progesterone receptor (Homo sapiens) (UniProt P06401); experiment: qHTS assay to identify small molecule agonists of the progesterone receptor (PR) signaling pathway (AID 1346784; calls by dose curve; also: nearly all actives have a fitted effect of over 30% in size)
Outline: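 Compounds were tested for PR agonism in HEK 293T cells bearing a beta-lactamase gene under UAS control. Treatment lasted 16 hr at 37C; signal came from fluorescence of a FRET substrate.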

[7] = molecular target: Progesterone receptor (Homo sapiens) (UniProt P06401); experiment: qHTS assay to identify small molecule antagonists of the progesterone receptor (PR) signaling pathway (AID 1346795; active = well fitted inhibition curve with a large enough effect in the signal ratio in the repeat runs, not every such curve was filed as active; the % refers to the signal ratio; also: potency is read from the fitted curve at half-maximal effect)
Outline: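 In HEK293T cells bearing the PR-UAS-bla reporter, compound effects on promegestone-driven (1 nM) beta-lactamase expression are assessed after 16 hr using a fluorescent FRET substrate incubated 2 hr at room temperature.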

[8] = qHTS assay to identify small molecule agonists of the progesterone receptor (PR) signaling pathway - cell viability counter screen (AID 1346799; calls by dose curve; also: nearly all actives have a fitted effect of over 45% in size)
Outline: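 Here, 3,000 PR-UAS-bla HEK293T cells per well were treated with compounds for 16 hr after a 6 hr preincubation at 37C and 5% CO2; cell viability is the CellTiter-Glo luminescence signal.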

[9] = qHTS assay to identify small molecule antagonists of the TGF-beta/Smad signaling pathway - cell viability counter screen (AID 1346824); also: nearly all actives have a fitted effect of over 50% in size
Outline: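 SBE-bla HEK 293T cells, incubated overnight, then compound plus 0.25 ng/mL TGF-beta1 (stock added) for 5 hr at 37 C. Viability was read in the same wells by CellTiter-Glo luminescence after 30 min at room temperature.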

[10] = qHTS assay to identify small molecule agonists of the TGF-beta/Smad signaling pathway - cell viability counter screen (AID 1346829); also: top concentration of the series differs between compounds; nearly all actives have a fitted effect of over 45% in size
Outline: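 CellTiter-Glo luminescence readout; SBE-bla HEK 293T cells, overnight plating, compound 5 hr at 37 C/5% CO2, then bla substrate 2 hr RT, then CellTiter-Glo 30 min RT.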

[11] = qHTS assay to identify small molecule agonists of the TGF-beta/Smad signaling pathway (AID 1346859; active = well fitted activation curve with a large enough effect in the signal ratio in the repeat runs, not every such curve was filed as active; the % refers to the signal ratio; also: series mostly up to about 77 µM)
Outline: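 Each well held 4,000 SBE-bla HEK 293T cells incubated overnight before compound addition; 5 hr later the cleavable FRET substrate went on for 2 hr at room temperature, and fluorescence was read at two emissions.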

[12] = molecular target: Thyrotropin-releasing hormone receptor (Homo sapiens) (UniProt P34981); experiment: qHTS assay to identify small molecule antagonists of the thyrotropin-releasing hormone receptor (TRHR) signaling pathway (AID 1346877; active = well fitted inhibition curve with a large enough effect in the repeat runs, not every such curve was filed as active; also: series mostly up to about 51 µM)
Outline: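 TRHR-expressing HEK293 cells were seeded, cultured 18 h at 37 °C, then loaded with calcium dye for 2 h. Compounds were pre-incubated 5 min at room temperature before 1 nM TRH (final) was added, and kinetic fluorescence was recorded for 3 min.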

[13] = molecular target: Thyrotropin-releasing hormone receptor (Homo sapiens) (UniProt P34981); experiment: qHTS assay to identify small molecule agonists of the thyrotropin-releasing hormone receptor (TRHR) signaling pathway (AID 1346891; calls by dose curve; also: series mostly up to about 58 µM)
Outline: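 Screening of agonists relied on calcium signalling in HEK293 cells expressing human TRHR: dye loading 2 h at 37 °C preceded compound addition and a 3-min fluorescence time course.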

[14] = Human pregnane X receptor (PXR) small molecule agonists, qHTS cell viability counter screen (AID 1346977); also: nearly all actives have a fitted effect of over 50% in size
Outline: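 Tox21 qHTS format; PXR-Luc HepG2, 2,000/well, charcoal-stripped FBS 5%. Cpd exposure 24hr. Read: CellTiter-Fluor fluorescence, multiplexed with luciferase.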

[15] = Caspase-3/7 induction in HepG2 cells by small molecules, qHTS assay (AID 1346978); also: nearly all actives have a fitted effect of over 15% in size
Outline: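 Wild-type HepG2 cells, 2,000/well, settled 5 hr at 37 C and 5% CO2, then compound-treated for 17 hr; caspase-3/7 activity read by luminescent Caspase-Glo 3/7 after 30 min at room temperature.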

[16] = Caspase-3/7 induction in CHO-K1 cells by small molecules, qHTS assay (AID 1346980); also: nearly all actives have a fitted effect of over 15% in size
Outline: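 Wild-type CHO-K1 cells exposed to compounds for 17hr at 37 C, 5% CO2. Caspase-3/7 activity then measured by Caspase-Glo 3/7 luminescence after 30min at room temperature.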

[17] = Caspase-3/7 induction in HepG2 cells by small molecules, qHTS cell viability counter screen (AID 1346981); also: series mostly up to about 92 µM; nearly all actives have a fitted effect of over 30% in size
Outline: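 Wild-type HepG2 cells (2,000/well) were allowed to settle for 5 hr at 37 C, 5% CO2, then dosed with compounds in DMSO by pin transfer. After 16 hr at 37 C, CellTiter-Fluor was added and fluorescence read 1 hr later.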

[18] = molecular target: Nuclear receptor subfamily 1 group I member 2 (Homo sapiens) (UniProt O75469); experiment: Human pregnane X receptor (PXR) small molecule agonists, qHTS assay (AID 1346982); also: nearly all actives have a fitted effect of over 35% in size; also: potency is read from the fitted curve at half-maximal effect
Outline: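 PXR-Luc HepG2 cells (CYP3A4 promoter-driven luciferase) were seeded in medium with 5% charcoal-stripped FBS, left 5 hr at 37 C, then exposed to compounds in DMSO for 24 hr. Luminescence was read after ONE-Glo addition.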

[19] = Caspase-3/7 induction in CHO-K1 cells by small molecules, qHTS cell viability counter screen (AID 1346979); also: nearly all actives have a fitted effect of over 35% in size
Outline: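 CellTiter-Fluor viability check, qHTS format: wild-type CHO-K1, 16hr compound treatment, 1hr reagent incubation, fluorescence read.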

[20] = qHTS assay to identify small molecule antagonists of the progesterone receptor (PR) signaling pathway - cell viability counter screen (AID 1346798); also: series mostly up to about 92 µM; nearly all actives have a fitted effect of over 50% in size
Outline: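 Following a 4 hr attachment, PR-UAS-bla HEK293T cells in charcoal-stripped FBS medium were exposed to compounds with R5020 for 16 hr; CellTiter-Glo was added and luminescence read after 30 min at room temperature.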

Measured: Potency

Sequence of Nuclear receptor subfamily 1 group I member 2 (Homo sapiens) (O75469 whole entry, looked up): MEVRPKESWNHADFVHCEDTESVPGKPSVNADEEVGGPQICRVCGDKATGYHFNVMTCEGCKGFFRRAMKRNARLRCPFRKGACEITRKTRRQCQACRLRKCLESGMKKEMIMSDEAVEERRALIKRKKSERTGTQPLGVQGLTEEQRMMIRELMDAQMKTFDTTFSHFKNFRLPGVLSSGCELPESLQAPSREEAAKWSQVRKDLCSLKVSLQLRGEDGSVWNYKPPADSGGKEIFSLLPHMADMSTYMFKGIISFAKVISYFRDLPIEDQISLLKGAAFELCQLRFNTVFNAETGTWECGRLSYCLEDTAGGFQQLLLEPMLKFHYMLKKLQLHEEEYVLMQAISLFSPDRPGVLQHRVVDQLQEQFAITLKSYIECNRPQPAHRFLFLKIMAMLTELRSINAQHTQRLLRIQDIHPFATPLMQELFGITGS
Sequence of Thyrotropin receptor (Homo sapiens) (P16473 whole entry, looked up): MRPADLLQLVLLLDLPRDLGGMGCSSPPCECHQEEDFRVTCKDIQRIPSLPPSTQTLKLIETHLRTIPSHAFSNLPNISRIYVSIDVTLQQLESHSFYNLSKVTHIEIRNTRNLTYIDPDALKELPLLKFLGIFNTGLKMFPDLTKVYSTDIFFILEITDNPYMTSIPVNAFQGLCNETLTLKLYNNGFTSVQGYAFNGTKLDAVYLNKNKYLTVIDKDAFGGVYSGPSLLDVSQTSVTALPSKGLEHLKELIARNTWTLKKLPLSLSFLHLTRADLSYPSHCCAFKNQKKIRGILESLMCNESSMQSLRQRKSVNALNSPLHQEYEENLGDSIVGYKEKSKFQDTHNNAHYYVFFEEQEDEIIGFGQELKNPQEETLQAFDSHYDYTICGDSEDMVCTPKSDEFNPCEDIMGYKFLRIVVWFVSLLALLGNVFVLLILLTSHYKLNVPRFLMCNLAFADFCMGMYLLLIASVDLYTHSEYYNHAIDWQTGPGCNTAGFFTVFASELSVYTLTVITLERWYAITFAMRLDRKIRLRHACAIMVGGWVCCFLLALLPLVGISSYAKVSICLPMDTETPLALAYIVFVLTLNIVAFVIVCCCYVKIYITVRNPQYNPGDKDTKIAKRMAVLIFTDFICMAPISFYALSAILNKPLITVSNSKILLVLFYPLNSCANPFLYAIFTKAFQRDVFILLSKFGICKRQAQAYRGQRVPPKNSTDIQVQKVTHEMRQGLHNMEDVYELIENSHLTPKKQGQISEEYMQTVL
Sequence of Thyrotropin-releasing hormone receptor (Homo sapiens) (P34981 whole entry, looked up): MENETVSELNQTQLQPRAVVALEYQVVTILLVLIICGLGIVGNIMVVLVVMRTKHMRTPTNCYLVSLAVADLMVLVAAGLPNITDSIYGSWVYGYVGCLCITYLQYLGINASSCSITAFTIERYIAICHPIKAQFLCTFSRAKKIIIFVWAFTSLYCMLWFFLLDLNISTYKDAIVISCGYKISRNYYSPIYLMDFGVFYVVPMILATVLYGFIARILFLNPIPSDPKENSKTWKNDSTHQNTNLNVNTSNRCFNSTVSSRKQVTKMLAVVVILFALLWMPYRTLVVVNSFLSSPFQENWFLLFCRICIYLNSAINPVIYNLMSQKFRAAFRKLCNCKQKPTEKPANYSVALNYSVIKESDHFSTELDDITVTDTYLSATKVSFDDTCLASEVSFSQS
Sequence of Progesterone receptor (Homo sapiens) (P06401 whole entry, looked up): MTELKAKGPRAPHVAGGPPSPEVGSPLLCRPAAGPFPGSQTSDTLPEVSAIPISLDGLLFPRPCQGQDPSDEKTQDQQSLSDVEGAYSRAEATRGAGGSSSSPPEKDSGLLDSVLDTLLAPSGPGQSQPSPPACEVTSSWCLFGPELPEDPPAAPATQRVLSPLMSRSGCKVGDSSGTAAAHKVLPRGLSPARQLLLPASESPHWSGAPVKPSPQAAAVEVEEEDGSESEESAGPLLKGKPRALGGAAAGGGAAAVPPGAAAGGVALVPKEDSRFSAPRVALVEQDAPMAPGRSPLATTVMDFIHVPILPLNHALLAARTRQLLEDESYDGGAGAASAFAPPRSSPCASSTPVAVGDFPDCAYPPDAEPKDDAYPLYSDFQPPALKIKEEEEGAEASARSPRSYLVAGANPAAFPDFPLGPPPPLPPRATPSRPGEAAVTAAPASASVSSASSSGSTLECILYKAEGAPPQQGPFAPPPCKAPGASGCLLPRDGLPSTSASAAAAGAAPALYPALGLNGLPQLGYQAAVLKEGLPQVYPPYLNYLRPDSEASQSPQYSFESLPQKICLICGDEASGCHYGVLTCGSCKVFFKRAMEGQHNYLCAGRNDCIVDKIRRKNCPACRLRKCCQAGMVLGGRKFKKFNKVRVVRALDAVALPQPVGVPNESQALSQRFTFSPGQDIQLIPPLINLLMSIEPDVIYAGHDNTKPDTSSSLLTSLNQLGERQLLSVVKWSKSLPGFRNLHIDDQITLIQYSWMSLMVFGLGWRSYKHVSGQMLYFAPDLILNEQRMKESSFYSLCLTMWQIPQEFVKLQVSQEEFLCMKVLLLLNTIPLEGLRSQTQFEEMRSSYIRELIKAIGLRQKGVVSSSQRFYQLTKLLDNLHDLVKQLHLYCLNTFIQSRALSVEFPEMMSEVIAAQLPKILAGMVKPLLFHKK
Sequence of Estrogen receptor (Homo sapiens) (P03372 whole entry, looked up): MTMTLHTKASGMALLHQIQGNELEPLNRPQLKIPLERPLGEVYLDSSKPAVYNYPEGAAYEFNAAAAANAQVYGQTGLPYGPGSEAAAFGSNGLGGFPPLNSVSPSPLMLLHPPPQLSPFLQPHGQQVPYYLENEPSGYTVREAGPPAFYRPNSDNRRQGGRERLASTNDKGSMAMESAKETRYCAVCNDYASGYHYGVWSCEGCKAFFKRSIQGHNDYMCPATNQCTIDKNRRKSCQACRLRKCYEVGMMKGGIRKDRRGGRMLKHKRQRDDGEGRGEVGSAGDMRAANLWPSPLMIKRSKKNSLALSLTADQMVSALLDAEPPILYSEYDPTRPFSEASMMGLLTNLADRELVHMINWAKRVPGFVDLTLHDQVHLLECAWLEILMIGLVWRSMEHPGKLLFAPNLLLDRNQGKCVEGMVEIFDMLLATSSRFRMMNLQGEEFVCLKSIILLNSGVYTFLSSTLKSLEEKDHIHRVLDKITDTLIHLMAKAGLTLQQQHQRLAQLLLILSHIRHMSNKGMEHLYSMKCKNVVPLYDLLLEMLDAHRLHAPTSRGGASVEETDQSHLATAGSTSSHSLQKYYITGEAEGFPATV

O=C(CCCCC(=O)Nc1c(I)cc(I)c(C(=O)O)c1I)Nc1c(I)cc(I)c(C(=O)O)c1I
not listed: [19] | [20]
inactive: all other assays above

COc1cc(OC)nc(O[C@H](C(=O)O)C(OC)(c2ccccc2)c2ccccc2)n1
not listed: [7] | [20]
inactive: all other assays above

CC(C)Cn1cnc2c1c(=O)n(C)c(=O)n2C
not listed: [6] | [8]
inactive: all other assays above

C[C@@H](O)C(=O)O
not listed: [6] | [8]
inactive: all other assays above

CCC(C)OC(C)CC (stereo not drawn)
not listed: [7] | [8] | [12] | [13] | [20]
inactive: all other assays above

CCC(=O)c1c(O)cc(O)cc1O
not listed: [7] | [12] | [13]
inactive: all other assays above

CCCCCc1cccc(=O)o1
not listed: [12] | [13] | [20]
inactive: all other assays above

C=CCSSCCC
not listed: [8] | [20]
inactive: all other assays above

CCC(C(=O)OCCN1CCOC(c2ccccc2)C1C)c1ccccc1 (stereo not drawn)
active: [7] 23.7 µM | [18] 33.5 µM
not listed: [8] | [20]
inactive: all other assays above

CCC[C@@H]1C[C@@H](C(=O)N[C@@H]([C@H]2O[C@H](SC)[C@H](O)[C@@H](O)[C@H]2O)[C@@H](C)O)N(C)C1
not listed: [6] | [7] | [8] | [11]
inactive: all other assays above

CCCCCC(C)O (stereo not drawn)
not listed: [7]
inactive: all other assays above

CCN(CC)CCN
not listed: [11] | [12] | [13] | [20]
inactive: all other assays above

CCc1occc(=O)c1O
not listed: [12] | [13] | [20]
inactive: all other assays above

C=CCCCCCCCCC(=O)OCCCC
not listed: [17] | [20]
inactive: all other assays above

CN(C)C(C)(C)CO
not listed: [9] | [20]
inactive: all other assays above

C=CC(=O)OCC1CCCO1 (stereo not drawn)
not listed: [7]
inactive: all other assays above

Cc1c(N)cccc1Cl
not listed: [6] | [7]
inactive: all other assays above
